Only some compounds are listed: those with a hit (about 4.7% of all), similar ones and a draw of the others.
D1 PAM: human D1 dopamine receptor positive modulation | potentiation, % at 10 µM | HEK293 TREx D1 cells, calcium flux, dopamine EC20 potentiation | P21728 | 0.036% of 360,000 active; in the data active = potentiation above about 30%
Target sequence (P21728 whole entry, looked up): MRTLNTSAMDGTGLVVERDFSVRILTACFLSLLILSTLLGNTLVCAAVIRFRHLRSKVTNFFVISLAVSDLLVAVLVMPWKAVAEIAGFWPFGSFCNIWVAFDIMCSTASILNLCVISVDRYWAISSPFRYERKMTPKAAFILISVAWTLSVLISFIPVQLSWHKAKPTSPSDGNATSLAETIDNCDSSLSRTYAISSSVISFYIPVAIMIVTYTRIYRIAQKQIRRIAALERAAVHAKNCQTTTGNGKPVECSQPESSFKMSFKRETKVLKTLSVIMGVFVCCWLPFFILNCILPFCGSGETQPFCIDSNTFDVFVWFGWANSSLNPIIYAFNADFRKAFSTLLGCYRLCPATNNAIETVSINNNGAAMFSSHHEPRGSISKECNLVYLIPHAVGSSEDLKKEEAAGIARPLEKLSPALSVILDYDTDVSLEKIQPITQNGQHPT
TRHR agonist: agonists of human TRH receptor. P34981. TRHR cells, calcium flux fluo-8, FDSS agonist mode. activation, % at 2 µM. 0.18% of 360,000 active. AID 493084
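Read-out: compound-evoked intracellular calcium rise in TRHR cells, fluo-8 dye, kinetic FDSS fluorescence at 1 s/cycle following a 10-cycle baseline. Cells cultured overnight before dye loading (30 min–1.5 h, RT).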
D1 antag: human D1 dopamine receptor antagonism; 3.2% of 360,000 active; activity change, negative = inhibition, % at 10 µM; HEK293 TREx D1 cells, calcium flux, dopamine EC80; stronger effect = lower value; P21728; AID 504652; in the data active = activity change below about -30%
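Inducible Hek293 Trex D1 cells (tetracycline, overnight, 30 C). Calcium dye 30–90 min RT. Antagonist mode: EC80 dopamine added after 180 s compound read.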
D1 ag: human D1 receptor agonism; 1% of 360,000 active; HEK293 T-REx D1 cells, calcium flux, agonist mode; P21728; activation, % at 2 µM
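Tetracycline-induced HEK293 TREx D1 cells, force-coupled to calcium signalling, were dye-loaded with a no-wash calcium kit. Compound was pin-added after a 10 s baseline. Fluorescence was read kinetically at 1 cycle/s for 180 s, with calcium rises flagged as agonism.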
TRHR enhancer: allosteric enhancers of human TRH receptor | TRHR cells, fluo-8 calcium fluorescence, EC20 TRH enhancement | enhancement, % at 2 µM | 0.66% of 360,000 active; in the data active = enhancement above about 30%
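TRHR-expressing cells loaded with fluo-8 calcium dye were read kinetically (ex 480/em 530) during compound addition, then stimulated with an EC20 of TRH (10 nM final). Enhancement of the Gq-mediated intracellular calcium response was scored.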
Of the large screens only hits and unclear results are named; the others gave an inactive call; ! = a repeat was not active. Rule as the data show it, unless noted: active = activation above about 30%; inactive = the rest.

CCOC(=O)CC1C(=O)NCCN1Cc1cccc(OC)c1 (stereo unspecified)	TRHR enhancer 35.8
CCNC(=S)N1CCN(c2nc(-c3cccc(OC)c3)cs2)CC1	D1 antag -30.2
N#C/C(=C(/O)c1ccc(Cl)cc1)c1nc2ccccc2[nH]1	none
COc1ccc(C(=O)NC2CC2)cc1OC1CCN(Cc2ccc(F)c(F)c2)CC1	none
CC1Cc2cc(S(=O)(=O)CCC(=O)Nc3ccc(Cl)cc3F)ccc2N1C(=O)C1CC1 (stereo unspecified)	none
CC(C)CC(NC(=O)C1CCC(C)CC1)C(=O)Nc1ccccn1 (stereo unspecified)	D1 antag -32
COCCNC(=O)c1cc(Sc2ccc(F)cc2F)nc2ccccc12	none
Cc1ccc(NC(=O)CSc2ncn[nH]2)cc1S(=O)(=O)N1CCOCC1	none
C/C=C\C=C/C(=O)Nc1cccc(C2=NOC3(C2)C[C@H](C(N)=O)N(C(=O)c2ccc(OC)cc2)C3)c1 (stereo partly specified)	none
O=C(NCC1COc2ccccc2O1)c1ccc(NC(=O)c2ccco2)cc1 (stereo unspecified)	D1 antag -30
COc1ccc(C(C(=O)NC2CCCC2)N(Cc2ccco2)C(=O)c2snc(C(N)=O)c2N)cc1OC (stereo unspecified)	D1 antag -33.1
O=Cc1ccc(N2CCCC2)o1	none
COc1ccc(Nc2oc(COc3ccc(OC)cc3)nc2C#N)cc1	D1 antag -34.2
COc1ccccc1CN1CC(C(=O)N(C)CCCn2nc(C)cc2C)CCC1=O (stereo unspecified)	none
COc1ccc(N2CC(NC(=O)COc3cccc(C)c3)CC2=O)cc1OC (stereo unspecified)	D1 ag 33 (no result: D1 antag)
CC(NC(=O)C1CCN(c2nc3ccccc3nc2C(F)(F)F)CC1)c1ccccc1 (stereo unspecified)	none
Cc1ccc(OCC(=O)N(Cc2ccc(N(C)C)cc2)CC2CCCO2)cc1C (stereo unspecified)	none
Cc1ccc(CNC(=O)c2cn(C)c3ccc(S(=O)(=O)N(C)C4CCCCC4)cc3c2=O)cc1	none
CC1CCc2cc(F)ccc2N1C(=O)CSc1nnc2c(n1)[nH]c1ccc(F)cc12 (stereo unspecified)	D1 antag -36.5
COC(=O)c1ccccc1NC(=O)C1=C(C)C(=O)OC12CCCCCC2	none
O=C(CCCO)CCCCCCCCC[C@H]1N[C@H](CO)[C@@H](O)[C@@H]1O	D1 antag -45
Cc1cccc(N(CC(N)=O)C2SC(=O)N(Cc3cccc(C(=O)O)c3)C2=O)c1 (stereo unspecified)	none
CCOC(=O)C1CCCN(c2ncnc3c2cnn3-c2ccc(C)c(Cl)c2)C1 (stereo unspecified)	D1 antag -34
Cc1ccc(Cl)c(OCCCN(C)Cc2ccccc2)c1	D1 antag -55.3
CCCCNC(=O)Cn1nc(N2CCN(c3ccccc3OC)CC2)ccc1=O	D1 antag -42.1
Cc1ccc(CN2CCSc3ccc(C(=O)Nc4cc(C)cc(C)c4)cc32)cc1	none
COCCN(CC(=O)Nc1cccc(C)c1C)C(=O)Cn1cnc2ccccc2c1=O	none
Cn1nnnc1Sc1ncnc2scc(-c3ccccc3S(C)(=O)=O)c12	none
Fc1cccc(NC(=S)NC2CCCCCCC2)c1	none
CCN(C(=O)c1cc2c(s1)-c1ccccc1OC2)c1cc(Cl)ccc1OC	none
NC1=NC(=Nc2ccc(Br)cc2)c2ccccc21	D1 antag -33
COc1ccc(/C=C(\C#N)C(=O)NCCc2ccccc2)cc1OCc1ccccc1	D1 ag 33
COc1ccc(-c2cc(C(F)(F)F)nc(SCC(=O)Nc3ccc(C(C)=O)cc3)n2)cc1	D1 antag -44.1
Cc1cnc(NC(=O)C2=C(O)c3ccccc3S(=O)(=O)N2C)s1	D1 antag -52!
Cc1ccc(C(=O)NCC(c2cccnc2)N2CCc3ccccc3C2)cc1C (stereo unspecified)	D1 antag -31.2
CCn1c(C)c2c([n+]1CC)CC(C)(C)CC2=O	none
CC1CCCCN1C(=O)c1ccc(COc2ccc([N+](=O)[O-])cc2)o1 (stereo unspecified)	D1 antag -36
CSc1ccc(S(=O)(=O)NCC(=O)OCC(=O)N(Cc2ccccc2)C(C)C)cc1[N+](=O)[O-]	D1 antag -35.2
CCS(=O)(=O)c1ncc(Cl)c(C(=O)NCc2ccccc2)n1	D1 antag -32.8
OC(CNCc1ccc(-c2ccccc2)cc1)c1ccccc1 (stereo unspecified)	D1 ag 56
CCOc1cc(CNS(=O)(=O)c2ccc3c(c2)C(C)(C)C(=O)N3)cc(OCC)c1OCC	none
O=C(Cn1cnc2ccc(Cl)cc2c1=O)NC1CCS(=O)(=O)C1 (stereo unspecified)	none
CNCCC(Oc1ccc(C(F)(F)F)cc1)c1ccccc1 (stereo unspecified)	D1 ag 62.4 (no result: D1 PAM, D1 antag)
CCOc1ccc(C2=NC(c3cccs3)=Nc3ccc(CC)cc3N2)cc1OCC	none
COc1ccc(CNC(=O)C2CCN(C(=O)N3CC(C)Oc4ccc(C)cc43)CC2)cc1 (stereo unspecified)	none
O=C(CSc1nnc2[nH]c(=O)cc(-c3ccccc3)n12)Nc1ccc(F)cc1F	none (no result: D1 antag)
O=[N+]([O-])c1ccc(O)c(Nc2c([N+](=O)[O-])ccc3nonc23)c1	D1 antag -49
CC1CCCN(c2ncnc3c2cnn3-c2ccc(F)cc2)C1 (stereo unspecified)	none
Cc1ccc(C2C=C(c3ccccc3OC(F)F)Nc3ncnn32)cc1 (stereo unspecified)	none
O=C(NCCCSc1ccccc1)c1cnc(Cl)c(Cl)c1	D1 antag -30.3
CC(C)COC(=O)C(N)C(C(=O)OCC(C)C)c1ccccc1 (stereo unspecified)	D1 antag -35
COc1ccc(CCNC(=O)c2ccc3c(c2)c(C)c(C)n3Cc2ccc(F)cc2)c(OC)c1OC	D1 antag -55
Nc1cc(N)nc(SCCOc2ccccc2F)n1	none
COc1ccc(-n2ncc(S(=O)(=O)c3ccccc3)c2-c2ccc(Cl)cc2)cc1	D1 antag -44.0
CCOc1cc(/C=N/NC(=O)c2ccncc2)ccc1OC(=O)c1ccccc1	D1 antag -39.5
COc1cc(NC(=O)c2c(F)c(F)c(OC)c(F)c2F)ccc1NC(=O)c1cccs1	D1 antag -45.9
O=C(CCC(=O)N1CCOc2ccccc21)NCc1cccs1	none
S=C(NCc1ccccc1)NCc1cccc(Cl)c1	none
